# From PubChem BioAssay
# Compounds with a hit are over-represented: about 3.6% of the library has one in this group of screens.
# Nrf2 inh: Nrf2 qHTS screen for inhibitors; A549 ARE-Fluc reporter, luciferase luminescence, 18-24 h; hit rate 2.1% among 360,000; AID 504444, 2011; Potency, µM (doses to about 46 µM), actives largely listed as inhibitors; also: nearly all actives have a fitted effect of over 60% in size
#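 A549 ARE_Fluc cells, 5000/well, 5% FBS OPTI-MEM; compounds in dose-response, 18-24 h at 37 °C/5% CO2; CellTiter-Fluor viability read (Ex 405/Em 525), then BugLite luciferase luminescence = Nrf2 activity.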
# Nrf2 activator: qHTS of Nrf2 Activators | AREc32 ARE-luciferase reporter (MCF7-derived line), luminescence, 24 h | hit rate 0.31% among 410,000 | Potency, µM (titrated, usually from 46.1 µM), usual class: activators; also: nearly all actives have a fitted effect of over 65% in size
#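 For detection, Steady-Glo was added and plates sat 30 min at RT; before that, AREc32_Fluc cells grown overnight in OPTI-MEM/5% FBS had been treated with 23 nL compound for 24 hr at 37 deg C.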
# A549 tox: Nrf2 qHTS screen for inhibitors: counterscreen for cytotoxicity; A549 ARE-Fluc cells, CellTiter-Fluor viability, 18-24 h; Potency, µM (highest dose often 46 µM), usual class: inhibitors; hit rate 0.16% among 390,000
#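 A549 ARE-Fluc cells in 5% FBS OPTI-MEM, 5000 cells/well, rested 2 h then exposed to compounds in concentration-response for 18-24 h at 37 °C. Viability by CellTiter-Fluor fluorescence (Ex 405/Em 525) after 30 min; luciferase luminescence (BugLite, 15 min, RT) read afterwards.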
# TGFb SMAD3 inh: qHTS for Inhibitors of TGF-b | HepG2 CAGA-GFP TGF-b/SMAD3 reporter, GFP fluorescence, 18 h; TGF-beta stimulated, 500 pg/mL final | hit rate 1.2% among 410,000 | Potency, µM (series often up to 46.1 µM), hits mostly inhibitors; also: nearly all actives have a fitted effect of over 65% in size
#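 Per well, imaged GFP fluorescence of HEPG2 CAGA-GFP cells gives the signal; cells get compound, then TGF-beta (500 pg/mL final), 18 h at 37 degrees C; %Activity versus -TGF-beta and +DMSO controls.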
# HepG2 viability: qHTS for Inhibitors of TGF-b: Cytotox Counterscreen | HepG2 CAGA-GFP viability, ATP luminescence, 18 h | Potency, µM (titrated, usually from 46.1 µM), hits mostly cytotoxic | hit rate 0.76% among 410,000 | AID 588856, 2011
#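 HepG2 CAGA-GFP cells (1000/well, DMEM with 1% FBS) received compound, then TGF-beta at 500 pg/mL final, and were incubated 18 hours at 37 degrees C. Viability was read by CellTiter-Glo luminescence. Media-only wells were set as complete cell-killing and DMSO as no toxicity.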
# Hits are given with their value; - = inactive; ? = inconclusive; . = not tested or not shown; [ ] = dose if it differs, or a comment. Calls follow the shape of the dose curve; as a rule, active = well fitted curve in the direction sought with a large enough effect; inconclusive = small, poorly fitted or top-dose-only effect, or another doubt; inactive = no such curve, though single readings can be large; an effect the other way counts as inactive or inconclusive.
SMILES,Nrf2 inh,Nrf2 activator,A549 tox,TGFb SMAD3 inh,HepG2 viability
CC1CCN(S(=O)(=O)c2ccc(NC(=O)Cc3ccc(S(=O)(=O)N4CCOCC4)s3)cc2)CC1,?,-,-,?,-
CCCCCCOc1ccc(/C=C/C(=O)Nc2sc3c(c2C(=O)OC)CCC3)cc1OC,-,-,-,7.94µM,-
COc1ccc(CN(C)C(=O)c2cccc(S(=O)(=O)N3CCN(c4ccccc4)CC3)c2)c(OC)c1OC,10µM,-,-,?,-
CC(=O)Nc1ccc(S(=O)(=O)NCC(=O)OC(C)c2ccccc2Cl)cc1 (configuration not stated),-,-,-,-,-
Cc1ccc(S[C@@H](CCN2CC[C@H](C)CCC2=O)c2ccccc2)cc1,?,-,-,?,-
COc1cc(NC(=O)Cn2nc(C(F)(F)F)c(Br)c2C)cc([N+](=O)[O-])c1,23µM,-,?,?,-
O=C(C(=Cc1ccc(F)cc1)c1ccccc1)c1ccc(O)cc1,?,-,-,?,-
Cc1ccc(NC(=O)Nc2nnc(N(C)C3CCCCC3)s2)c(Cl)c1,-,-,-,-,-
NCC1CCN(c2nc3ccccc3c3c2CCCC3)CC1,-,-,-,?,13µM
CCc1c(C)nc2ncnn2c1N1CCCC(C(=O)NCc2ccc3c(c2)OCO3)C1 (configuration not stated),10.3µM,-,-,?,-
Cc1ccc2oc(C(=O)N(Cc3sccc3C)C3CCS(=O)(=O)C3)c(C)c2c1 (configuration not stated),23µM,-,-,.,-
OC(c1cccc(Cl)c1)c1ncc(-c2ccc(Oc3ccccc3)cc2)[nH]1 (configuration not stated),.,-,.,17.8µM,11.2µM
CC(=O)N1CCN(C(=O)c2cc(-c3cccc4ccccc34)nc3ccccc23)CC1,-,-,-,-,-
CCOc1ccc(-c2cc(CCCC(=O)NCCc3cc(OC)c(OC)c(OC)c3)no2)cc1,14.6µM,-,-,?,-
O=C(Nc1cccc(S(=O)(=O)NC2=NCCC2)c1)c1ccc(F)cc1,?,-,-,-,-
CCNC(=O)N1CCNC(=O)C1CC(=O)OC (configuration not stated),-,-,-,-,-
COc1ccc(-c2cc(=O)c3cc(O)ccc3o2)cc1,-,-,-,-,-
CN(C)/C=C/C(=O)c1cccc(Cl)c1,-,-,-,-,-
COc1ccc(C(CCN2CCOCC2)c2c(O)cc(OC)cc2OC)cc1 (configuration not stated),-,-,-,?,-
CC(=O)Nc1ccc(N2CCN(c3ccc(C(F)(F)F)cn3)CC2)nc1,?,-,-,-,-
COc1ccc2c(=O)c(-c3ccccc3)c(C)oc2c1,-,-,-,-,-
CCOc1ccc2nc(C(C)O)[nH]c2c1 (configuration not stated),-,-,-,-,-
O=C(NCCC1CCCCN1S(=O)(=O)c1ccc(Cl)cc1)C(=O)NCc1ccncc1 (configuration not stated),21µM,-,-,?,-
CCN1CCN(C2=C(NS(=O)(=O)c3ccccc3)C(=O)c3ccccc3C2=O)CC1,-,-,-,11µM,-
CCOC(=O)C1=C(C)NC2=C(C(=O)c3ccccc32)C1c1ccc([N+](=O)[O-])o1 (configuration not stated),-,14µM,-,?,-
SMILES,Nrf2 inh,Nrf2 activator,A549 tox,TGFb SMAD3 inh,HepG2 viability
O=C1c2cccc3c([N+](=O)[O-])ccc(c23)C(=O)N1O,?,13µM,-,-,-
O=C1c2ccccc2-c2onc3c(NCCO)cc(NC4CCCCC4)c1c23,20.6µM,-,?,11.2µM,-
O=S(=O)(NCC1CCN(c2ccc(S(=O)(=O)N3CCOCC3)cc2)CC1)c1ccccc1,?,-,-,?,-
CC1(C)c2[nH]c3ccccc3c2C[C@@H]2C(=O)N(c3cc(F)ccc3F)C(=O)N21,-,-,-,-,-
O=C1c2cccc3cccc(c23)C(=O)N1c1ccccc1Cl,?,-,-,-,-
CSc1nn(CC(=O)Nc2ccccc2F)c(N)c1S(=O)(=O)c1ccccc1,?,-,-,-,-
COC(=O)c1nnn(-c2cccc(C)c2)c1C(=O)OC,-,-,-,?,-
O=C(CSC1=NCCS1)Nc1ccc(S(=O)(=O)N2CCCCCC2)cc1,15µM,-,-,-,-
Cc1cccc(-n2ncc(C(=O)N3CCN(C4CCCCC4)CC3)c2C2CCN(C(=O)OC(C)(C)C)CC2)c1,-,-,?,8.91µM,-
CCOc1ccc(-c2nc(S(=O)(=O)c3ccccc3)c(NC)o2)cc1,-,-,-,-,-
CCCc1cc(-c2n[nH]c(C)c2-c2ccc(C(=O)OCC)o2)c(O)cc1O,.,-,-,14µM,-
O=C(c1ccccc1)N(NC(=O)C(O)(c1ccccc1)c1ccccc1)c1cccc(F)c1,-,-,-,?,-
Cc1ccc(OCC(O)Cn2c(=N)n(CCN3CCCCC3)c3ccccc32)cc1 (configuration not stated),-,-,?,?,12.6µM
O=S1(=O)C[C@@H](N2CC[C@@H](O)C2)[C@H](COCc2ccccc2)N1,.,-,.,-,-
COc1cc(NC(=O)Nc2nc(C(N)C3CCCCC3)cs2)cc(OC)c1OC (configuration not stated),.,-,.,?,11µM
O=C(Nc1ccc(Cl)cc1F)c1ccc(-n2cncn2)cc1,-,-,-,-,-
COc1ccc(CC(=O)Nc2nc(C(C)(C)C)cs2)cc1,13µM,-,?,?,-
CCOC(=O)C1=C(COC(=O)c2cc(S(=O)(=O)N(C)C)ccc2C)NC(=O)NC1C (configuration not stated),-,-,-,-,-
O=C1CCN(C(=O)/C=C/c2ccccc2)c2ccccc21,-,-,-,-,-
O=C(Nc1ccc(F)cc1F)c1cccnc1,-,-,-,-,-
O=C(CSc1nc(-c2ccccc2)[nH]c1-c1ccccc1)Nc1ccc2c(c1)OCCO2,?,-,-,?,10µM
CC(=O)Nc1ccc(C(=O)NC2CCCC2)cc1,-,-,-,-,-
CCc1ccc(NC(=O)C(=O)N/N=C(\C)CC(=O)Nc2ccccn2)cc1,-,-,-,-,-
Cc1nc(N2CCN(S(=O)(=O)c3ccc(F)cc3)CC2)c2c(-c3cccs3)csc2n1,16µM,-,-,-,-
